Results as given in PubChem BioAssay AID1850 (Southern Research Specialized Biocontainment Screening …, 2009).
Several values for one entry are separate records, joined by “and”; a condition that tells them apart may be missing. Equal values may be shown once. The whole screen tested about 310,000 compounds, of which about 1,000 (0.32%) were called active. How the calls were made is not given here. The list is a sample of the results. Potency and affinity values are given separately.

Test: Inhibition of PhoP regulon, Salmonella typhi GFP reporter cells, confirmation, 4 h (AID 1850);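 further: 0% = induced wells with vehicle and 100% = uninduced wells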
Conditions: Salmonella Typhi PhoP-promoter GFP reporter, fluorescence, at 50 µM, stronger effect = higher value
For `O=C(CCN1C(=O)C2C3C=CC(C3)C2C1=O)N1CCN(c2ccccc2F)CC1` (configuration not stated), the inhibition was 18.6% (inactive). In the case of `COC(=O)CSc1nc2nc(-c3cccs3)cc(C(F)(F)F)c2c(=O)[nH]1`, the inhibition is reported as -1.37% (inactive). In the case of `CNC(=O)c1cc2c(cn1)[nH]c1ccccc12`, the inhibition is reported as 3.35% (inactive). In the case of `CCOC(=O)c1cc2c(cn1)[nH]c1ccccc12`, the inhibition is reported as 9.76% (inactive) and 5.1% (inactive). For `CCOC(=O)CCC(=O)Nc1ccc(S(=O)(=O)Nc2cc(OC)nc(OC)n2)cc1`, the inhibition was -6.86% (inactive). With `Cc1cc(C)c2c3c(sc2n1)C(=O)N(C)CC(=O)N3` the inhibition was -4.13% (inactive). In the case of `C/C(N)=C(/C#N)C(=O)COC(=O)CCC1CCCC1`, the inhibition is reported as 0.41% (inactive). In the case of `N#CCC(=O)Nc1ccc(C(=O)N2CCN(c3ccccn3)CC2)cc1`, the inhibition is reported as 14.2% (inactive). In the case of `CN(C)c1ccc(CN(Cc2ccco2)C(=O)c2ccco2)cc1`, the inhibition is reported as -2.38% (inactive). For `CS(=O)(=O)N1CCC(Oc2ccccc2C(=O)NC2CCCCCC2)CC1`, the inhibition was -17.3% (inactive). With `CC(=O)c1cnc(Nc2cccc(C)c2)s1` the inhibition was -8.01% (inactive). For `Cn1c(CNC(=O)CNS(=O)(=O)c2ccc(Br)cc2)cc(=O)n(C)c1=O`, the inhibition was -1.92% (inactive). In the case of `CC(C)c1ccc(OCC(=O)NNC(=S)NC(=O)c2cccs2)c(Br)c1`, the inhibition is reported as -8.98% (inactive). For `COc1ccc2oc(C(=O)OCC(=O)N(C)CC(=O)Nc3ccc(C)cc3)c(C)c2c1`, the inhibition was 6.55% (inactive). For `CC1CCN(C(=O)c2ccc([N+](=O)[O-])o2)CC1`, the inhibition was 5.43% (inactive). For `O=C(c1ccc([N+](=O)[O-])o1)N1CCN(Cc2ccccc2)CC1`, the inhibition was -0.17% (inactive). For `COc1ccc(C(=O)Nc2ccc(N3CCCC3)cc2)cc1`, the inhibition was -0.89% (inactive). With `COc1ccccc1NC(=O)COc1ccc(C(=O)OCC(=O)NC(C)(C)C)cc1OC` the inhibition was -5.27% (inactive). For `COc1cc(/C=N/N=C(N)N)ccc1OCc1ccccc1Cl`, the inhibition was -7.28% (inactive). For `NC(N)=N/N=C/c1ccc(OCc2ccccc2)cc1`, the inhibition was 17% (inactive). With `COc1cc(/C=N/N=C(N)N)ccc1OCc1ccc(Cl)cc1` the inhibition was 49.6% (inactive). With `NC(N)=N/N=C/c1ccc(Cl)cc1Cl` the inhibition was 14.2% (inactive). In the case of `FCCCOc1ccc(/C=N/OCc2ccc(Cl)cc2Cl)cc1`, the inhibition is reported as 14.7% (inactive). With `Clc1ccccc1COc1ccc(/C=N/n2cnnc2)cc1` the inhibition was -10.4% (inactive). For `CCCCCCCNC(=O)C1CC(=O)N(C)C(=Nc2ccc(OC)cc2)S1` (configuration not stated), the inhibition was -2.09% (inactive). With `CCOc1cc(C(=O)OC(C)C(=O)Nc2ccc(S(N)(=O)=O)cc2)ccc1OCC(=O)N1CCOCC1` (configuration not stated) the inhibition was 8.2% (inactive). For `CC(C)CN1C2CCCC1CC(NC(=O)c1ccc([N+](=O)[O-])cc1)C2` (configuration not stated), the inhibition was 3.6% (inactive). With `N/C(=N\NS(=O)(=O)c1ccccc1C(F)(F)F)c1ccccn1` the inhibition was 2.11% (inactive). For `COc1cccc(C(=O)Nc2c3c(nc4c2CCC4)CCCC3)c1`, the inhibition was -0.613% (inactive). In the case of `CC(C)(C)C1CCC(C(=O)OCC(=O)N2CCN(C(=O)c3ccco3)CC2)CC1` (configuration not stated), the inhibition is reported as -8.5% (inactive). With `O=c1c(C=NCc2cccnc2)c(C(F)(F)F)[nH]n1-c1nc2ccccc2s1` the inhibition was 2.08% (inactive). In the case of `COC(=O)C1=C(C)Nc2c(c(=O)n(C)c(=O)n2C)C1c1ccc(Cl)cc1` (configuration not stated), the inhibition is reported as 0.17% (inactive). With `CC(=O)c1sc(-c2ccccn2)nc1C` the inhibition was 3.14% (inactive). With `N=c1ccn2c(n1)O[C@H]1[C@@H](CO)[C@H](O)O[C@H]12` the inhibition was 2.95% (inactive). In the case of `CCOC(=O)c1cn(-c2ccc(F)c(F)c2)c2c(F)c(F)c(F)c(F)c2c1=O`, the inhibition is reported as -9.71% (inactive). With `COC(=O)c1ccc(C)c(NC(=S)NCc2ccc(Cl)cc2)c1` the inhibition was -7.26% (inactive). For `COC(=O)c1cc(NC(=S)NCc2ccc(Cl)cc2)cc(C(=O)OC)c1`, the inhibition was -2.32% (inactive). In the case of `O=C(Nc1ccccc1)O/N=C(\c1ccccc1)c1ccccn1`, the inhibition is reported as -16.2% (inactive). For `Cc1ccc[n+](CC(=O)Nc2ccc([N+](=O)[O-])cc2)c1`, the inhibition was 6.66% (inactive). For `Cc1cccc[n+]1CC(=O)Nc1ccc([N+](=O)[O-])cc1`, the inhibition was 1.95% (inactive). In the case of `N#Cc1ccccc1NC(=O)CSc1nnc(-c2ccccc2)n1-c1ccccc1`, the inhibition is reported as 0.92% (inactive). In the case of `COc1ccc2c(c1OC)C(=O)N(c1ccccc1)C2=O`, the inhibition is reported as 9.99% (inactive). In the case of `COc1ccc2c(c1OC)C(=O)N(c1ccc(O)cc1)C2=O`, the inhibition is reported as -3.53% (inactive). In the case of `CCN(C(=S)NCc1ccccc1)c1ccccc1`, the inhibition is reported as -2.51% (inactive). With `Cc1c(NC(=O)C(=O)/C=C(\O)c2ccc(Cl)cc2)c(=O)n(-c2ccccc2)n1C` the inhibition was -8.97% (inactive). With `Cc1cc(C)nc(N/N=C/c2ccccc2)n1` the inhibition was -1.28% (inactive). With `O=C(N/N=C/c1ccccn1)c1ccco1` the inhibition was 8.62% (inactive). In the case of `O=C(N/N=C/c1ccccn1)c1ccncc1`, the inhibition is reported as 10.1% (inactive). With `O=C(N/N=C/c1ccc(Br)s1)c1cccs1` the inhibition was 5.12% (inactive). In the case of `O=C(N/N=C/c1ccncc1)c1cccs1`, the inhibition is reported as -16.1% (inactive). For `O=C(N/N=C/c1ccccn1)c1ccc(Br)cc1`, the inhibition was 8.46% (inactive). With `Cc1ccc(/C=N/NC(=O)c2cccs2)s1` the inhibition was -3.78% (inactive). For `CC(C)NC(=O)NC(=O)COC(=O)CCOc1ccccc1`, the inhibition was 1.53% (inactive). For `O=C(CC1(CC2=NS(=O)(=O)c3ccccc3N2)CCCC1)NCCc1ccccc1`, the inhibition was -20.4% (inactive). For `O=C(NCC1CC1)c1cc(-c2ccccc2)nn1CC1CC(c2cccc([N+](=O)[O-])c2)=NO1` (configuration not stated), the inhibition was 4.4% (inactive). With `Cc1ccc(Cl)cc1N1CCN(S(=O)(=O)c2c(C)[nH]c(=O)[nH]c2=O)CC1` the inhibition was 8.84% (inactive). For `C=CCNC(=S)N1CCN(c2cc3c(cc2F)c(=O)c(C(=O)O)cn3CC)CC1`, the inhibition was -3.14% (inactive). For `CCn1cc(C(=O)O)c(=O)c2cc(F)c(N3CCN(C(=S)NC(=O)c4c(OC)cccc4OC)CC3)cc21`, the inhibition was 3.3% (inactive). For `Cn1nnnc1SCC(=O)NCCCc1ccccc1`, the inhibition was 0.19% (inactive). In the case of `Cc1cccc(NC(=O)COC(=O)Cc2c[nH]c3ccccc23)c1C`, the inhibition is reported as -3.69% (inactive). For `O=C(NC(=S)NCc1cccnc1)c1cc(Br)ccc1Cl`, the inhibition was -7.31% (inactive). With `O=C(COc1ncnc2ccccc12)NCC1CCCO1` (configuration not stated) the inhibition was 7.4% (inactive). With `Cc1cc(S(=O)(=O)Nc2cccc([N+](=O)[O-])c2)c(C)s1` the inhibition was -6.89% (inactive). For `O=C(NNS(=O)(=O)c1ccccc1[N+](=O)[O-])c1cccc([N+](=O)[O-])c1`, the inhibition was -5.01% (inactive). In the case of `Cc1occc1C(=O)NC(C)C12CC3CC(CC(C3)C1)C2` (configuration not stated), the inhibition is reported as 2.3% (inactive). With `CCC1(CC)Cc2ccccc2C(CC(=O)N2CCOCC2)=N1` the inhibition was -0.09% (inactive). In the case of `COc1ccc(/C=C/C(=O)c2cc(Cl)cc(Cl)c2O)c(OC)c1`, the inhibition is reported as 1.28% (inactive). In the case of `O=c1[nH][nH]c(-c2ccccc2O)c1C(C[N+](=O)[O-])c1ccccc1` (configuration not stated), the inhibition is reported as 10.2% (inactive). For `Cc1ccc(C(C[N+](=O)[O-])c2c(-c3ccccc3O)[nH][nH]c2=O)cc1` (configuration not stated), the inhibition was 3.54% (inactive). With `Cc1ccc2c(C)c(C(=O)Nc3cccnc3)oc2c1` the inhibition was -1.18% (inactive). For `CCN(CC)S(=O)(=O)c1ccc(/C=C/C(=O)Nc2ccc(Br)cc2F)cc1`, the inhibition was -3.09% (inactive). In the case of `CC(=O)c1ccc(Nc2c3c(nc4ccccc24)CCCC3)cc1`, the inhibition is reported as -0.46% (inactive). In the case of `N#Cc1cccc(Nc2c3c(nc4ccccc24)CCC3)c1`, the inhibition is reported as -6.96% (inactive). In the case of `Cc1ccc2nc3c(c(Nc4ccccc4)c2c1)CCC3`, the inhibition is reported as 1.9% (inactive). In the case of `c1ccc2c(Nc3ccc4c(c3)OCCO4)c3c(nc2c1)CCCC3`, the inhibition is reported as -7.16% (inactive). For `COc1ccc(Nc2c3c(nc4ccc(C)cc24)CCC3)cc1`, the inhibition was 26.7% (inactive). For `c1ccc(Nc2c3c(nc4ccccc24)CCC3)cc1`, the inhibition was -12.1% (inactive). For `COc1cc(Nc2c3c(nc4ccccc24)CCC3)cc(OC)c1OC`, the inhibition was -13.8% (inactive). With `c1ccc2c(Nc3ccc4c(c3)OCCO4)c3c(nc2c1)CCC3` the inhibition was 19.5% (inactive). In the case of `O=C(O)C1C2CCC(C2)C1C(=O)N1CCCC1` (configuration not stated), the inhibition is reported as 6.43% (inactive). For `COc1ccc(S(=O)(=O)N(C)CC(=O)NCCC2=CCCCC2)cc1OC`, the inhibition was 9.61% (inactive). With `C/C(CC(=O)Nc1ccccc1C(F)(F)F)=N\NC(=O)c1cnccn1` the inhibition was -1.08% (inactive). In the case of `CCCn1c(O)c(N=NC(=O)CNC(=O)Cc2ccc(OC)cc2)c2ccccc21`, the inhibition is reported as -19.2% (inactive). With `CCCN(CCC)S(=O)(=O)c1cccc(C(=O)N=c2sccn2C)c1` the inhibition was -5.43% (inactive). With `Cc1cccc(NC(=O)c2cc([N+](=O)[O-])ccc2Cl)c1O` the inhibition was -4.69% (inactive). With `CCOc1cc(C(=O)Nc2ccc3c(c2)OCO3)ccc1OCCOc1ccccc1Cl` the inhibition was -0.32% (inactive). In the case of `Cc1ccc2nc3c(c(Nc4cccc(O)c4)c2c1)CCC3`, the inhibition is reported as 7.27% (inactive). In the case of `CC(=O)c1cccc(Nc2c3c(nc4ccccc24)CCC3)c1`, the inhibition is reported as 12.8% (inactive). In the case of `O=C(Cc1ccsc1)Nc1cc(F)ccc1F`, the inhibition is reported as 3.38% (inactive). In the case of `O=C(COc1ccc(S(=O)(=O)N2CCCCC2)cc1Cl)N1CCOCC1`, the inhibition is reported as -6.77% (inactive). In the case of `COc1ccc(Cl)cc1NC(=O)C1CC(=O)N(C2CCCCC2)C1` (configuration not stated), the inhibition is reported as -8.7% (inactive). With `O=C(COC(=O)c1ccc(Br)o1)NCCNC(=O)COC(=O)c1ccc(Br)o1` the inhibition was -1.54% (inactive). With `Cc1cc(C(=O)N2CCC(Cc3ccccc3)CC2)c(C)o1` the inhibition was -3.49% (inactive). In the case of `CCOc1ccc(NC2=NCCCS2)cc1`, the inhibition is reported as -2.96% (inactive). With `CCc1ccc(NC2=NCCCS2)cc1` the inhibition was 39.5% (inactive). In the case of `COC(=O)[C@@H](N)CCCN=C(N)N[N+](=O)[O-]`, the inhibition is reported as -16.2% (inactive). For `CCCCC(CC)COC(=O)c1ccccc1C(=O)OCC(CC)CCCC` (configuration not stated), the inhibition was -4.54% (inactive).
